Assay outcomes from PubChem BioAssay.
Sampled rows, rich in hits. Any-hit rate of the full collection: about 3%.
PAFAH1B3 FP inh = blocks human PAF acetylhydrolase 1B catalytic subunit 3 | recombinant PAFAH1B3, FP-rhodamine probe, fluorescence polarization | inhibition, % at 3.39 µM | 0.28% of 340,000 active;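 active means inhibition above the screen-wide average of all tested compounds plus 3 SD, cut at about 25% in these data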
PAFAH2 inh = inhibitors of human PAFAH2. inhibition, % at 3.39 µM. AID 492956. Q99487. 0.99% of 340,000 active. recombinant PAFAH2, FP-rhodamine activity probe, fluorescence polarization;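 active means inhibition above the mean over all tested compounds plus 3 SD, cut at about 30% in these data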;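 further: inhibitors block probe labeling of enzyme so polarization drops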
PAFAH1B2 inh = PAFAH1B2 (human) inhibition | P68402 | recombinant PAFAH1B2, FP-rhodamine activity probe, fluorescence polarization | inhibition, % at 3.39 µM | 1.2% of 340,000 active;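 active means inhibition above the mean of all tested compounds plus 3 SD, cut at about 24% in these data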
DAGLB inh = diacylglycerol lipase beta (human) inhibition. Q8NCG7. HEK293T DAGLB membrane lysate, EnzChek fluorogenic substrate. inhibition, % at 5.17 µM. 0.059% of 340,000 active. AID 504411; in the data active means inhibition above about 34%
Target sequence (Q8NCG7 whole entry, looked up): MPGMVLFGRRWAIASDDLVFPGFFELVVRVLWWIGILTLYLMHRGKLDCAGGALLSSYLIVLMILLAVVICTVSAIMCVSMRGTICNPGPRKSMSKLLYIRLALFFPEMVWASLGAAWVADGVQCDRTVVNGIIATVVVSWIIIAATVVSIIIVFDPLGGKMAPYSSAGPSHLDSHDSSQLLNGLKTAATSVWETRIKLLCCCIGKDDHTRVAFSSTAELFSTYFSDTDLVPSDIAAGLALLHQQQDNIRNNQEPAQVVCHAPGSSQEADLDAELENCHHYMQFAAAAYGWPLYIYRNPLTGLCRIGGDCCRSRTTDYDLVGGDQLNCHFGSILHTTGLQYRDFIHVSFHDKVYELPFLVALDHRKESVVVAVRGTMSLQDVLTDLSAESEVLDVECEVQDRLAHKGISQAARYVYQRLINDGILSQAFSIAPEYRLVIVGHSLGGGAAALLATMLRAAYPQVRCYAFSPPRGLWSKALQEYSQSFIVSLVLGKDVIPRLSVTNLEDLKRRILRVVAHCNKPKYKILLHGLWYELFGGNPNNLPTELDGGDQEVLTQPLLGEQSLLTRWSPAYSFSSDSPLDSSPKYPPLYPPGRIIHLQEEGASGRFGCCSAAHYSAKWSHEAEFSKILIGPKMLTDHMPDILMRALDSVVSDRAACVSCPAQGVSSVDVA
pPAFAH inh = inhibitors of human plasma PAF acetylhydrolase (pPAFAH); 1.5% of 330,000 active; inhibition, % at 3.39 µM; recombinant pPAFAH, FP-rhodamine probe fluorescence polarization; Q13093;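 active means inhibition above the mean inhibition across the screen plus 3 SD, cut at about 25% in these data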;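 further: inhibitors block binding of the rhodamine activity-based probe so polarization drops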
ATG4B inhibitor = ATG4B (human) cysteine protease inhibition. AID 504462. 0.51% of 340,000 active. ATG4B cleavage of LC3-PLA2, NBD-HPC fluorescence, 1 h. Q9Y4P1. inhibition, % at 8.33 µM; in the data active means inhibition above about 40%
pPAFAH FP conf = confirmation of human plasma PAF acetylhydrolase (pPAFAH) inhibitors | recombinant pPAFAH, FP-Rh probe fluorescence polarization | shares compounds with pPAFAH inh | 72% of 2,300 active | AID 463230 | inhibition, % at 3.39 µM;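 active means mean inhibition of the triplicate above the hit cutoff set for the earlier primary screen, cut at about 25% in these data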
Numbers stand for hits; n = inactive; x = not tested or not shown.

SMILES	PAFAH1B3 FP inh	PAFAH2 inh	PAFAH1B2 inh	DAGLB inh	pPAFAH inh	ATG4B inhibitor	pPAFAH FP conf
CN(C(=S)Nc1ccccc1)c1ccccc1	n	n	n	n	n	n	x
CC(=O)N1CCN(C(=O)c2cccc(S(=O)(=O)Nc3c(C)n(C)n(-c4ccccc4)c3=O)c2)CC1	n	n	n	n	x	n	x
CC1(c2nnc(-c3cccc(Cl)c3)o2)CC(c2cccc([N+](=O)[O-])c2)=NO1 (stereo not drawn)	n	n	n	n	n	n	x
COc1ccccc1/C=C/CN1CCC(Oc2ccc(C(=O)N3CCCC3)cc2)CC1	n	n	n	n	n	n	x
O=C(NC(=O)c1ccccc1)Nc1ccc(Cl)cn1	n	n	n	n	n	n	x
Cc1ccccc1-n1c(SCC(=O)N2CCOCC2)nc(O)cc1=O	n	n	n	n	38.6	n	n
O=C(N/N=C/c1cccc(F)c1)c1cc(-c2ccco2)nc2ccccc12	n	n	n	n	39.3	n	n
O/C=c1\ccc2cccc3nc(C(F)(F)F)nc1c23	n	n	n	n	40	n	n
O=C(CCCN1C(=O)/C(=C\c2ccco2)SC1=S)Nc1ccc(O)cc1C(=O)O	n	39	n	n	68	n	n
N#CCC(=O)Nc1ccc(C(=O)OCC(=O)Nc2ccccc2Sc2ccccc2)cc1	x	x	x	x	71	n	n
Cc1ccc(C2C(C#N)=C(N)Oc3c2sc2ccccc32)o1 (stereo not drawn)	x	x	x	x	38	x	30
Nc1ccc2nc3c(=O)n(CCc4ccccc4)c(=O)[nH]c3nc2c1	x	x	x	x	n	n	x
CNC(=O)c1cc(C(=O)c2ccccc2Br)c[nH]1	n	n	n	n	n	n	x
O=C(Nc1cccc(Cl)c1Cl)C1CCCC1	n	n	n	n	n	n	x
CC1(OC(=O)c2cccs2)C(=O)C=C2C=C(C3CC3)OC=C2C1=O (stereo not drawn)	n	n	n	n	n	n	x
CCOC(=O)N1CCN(C2=C(NS(=O)(=O)c3ccc(C)cc3)C(=O)c3ccccc3C2=O)CC1	n	n	n	n	n	n	x
CC(/C=N/NC(=O)c1ccc(Cn2cc([N+](=O)[O-])cn2)o1)=C\c1ccccc1	n	n	n	n	n	n	x
CS(=O)(=O)c1ccc(C(=O)OCC(=O)NCc2cccs2)cc1[N+](=O)[O-]	n	37.7	n	n	35.5	n	n
COc1ccc2[nH]c(=O)c(CN(C3CCCCC3)C(c3nnnn3Cc3ccco3)C(C)C)cc2c1 (stereo not drawn)	n	n	n	n	36	n	28
CCCCc1cc(=O)oc2cc(C)cc(OCC(=O)N3CCC(C(=O)O)(c4ccccc4)CC3)c12	n	n	n	n	n	n	x
CCCCn1c(=O)[nH]c2nc3cc(N)ccc3nc2c1=O	n	n	n	n	37.0	n	n
Cc1cnc(C(=O)Nc2ccccc2C(=O)N2CCOCC2)cn1	n	n	n	n	37.4	n	n
O=C1c2cccc3cccc(c23)C(=O)C1(O)O	n	n	n	n	n	n	x
O=C(N/N=C/C1CC=CCC1)c1cc2ccccc2cc1O (stereo not drawn)	n	n	n	n	44	n	n
COc1cccc(NC(=O)COc2coc(CN3CCc4ccccc4C3)cc2=O)c1	n	n	n	n	n	n	x
SMILES	PAFAH1B3 FP inh	PAFAH2 inh	PAFAH1B2 inh	DAGLB inh	pPAFAH inh	ATG4B inhibitor	pPAFAH FP conf
CCCCCCC(=O)Nc1nc(C)c(-c2csc(Nc3cc(OC)ccc3OC)n2)s1	n	n	n	n	47	n	41
COc1ccc(/C=N/NC(=O)c2ccc(-c3ccccc3)cc2)cc1O	n	n	n	n	n	n	x
CC1(C)CC(=O)C=C(c2ccc3[nH]ccc3c2)C1	n	n	n	n	n	n	x
O=C(CN1CCCCC1)Nc1ccccc1Oc1ccccc1	n	n	n	n	n	n	x
COc1ccc(N2CCN(C(=O)c3ccc(CS(=O)Cc4ccc(Cl)cc4)o3)CC2)cc1 (stereo not drawn)	n	n	n	n	36	n	28
CCCCCCCCCCCCN1[C@@H](CC(=O)O)c2cc(F)ccc2S1(=O)=O	n	n	31.0	n	47.6	n	34.4
